# Bioassay records as filed in PubChem.
# Compounds with a hit are over-represented: about 0.9% of the library has one in this group of screens.
# SRC3 TRFRET art: TR-FRET artefact, counter-screen to PPARgamma/SRC-3 agonist assay | PPARgamma/SRC-3 format; stronger effect = higher value | TR-FRET ratio at 8 µM | 99,000 compounds, 0.39% hits | AID 1048; in the data active = TR-FRET ratio above about 2000
# PPARg SRC3 recr: agonists of human PPARgamma SRC-3 coactivator recruitment; biochemical PPARgamma/SRC-3 coactivator recruitment assay; P37231; activation, % at 8 µM; 200,000 compounds, 0.26% hits; AID 731; in the data active = activation above about 23%;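 also: 0% = DMSO and 100% = reference agonist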
# PPARg SRC1 recr: promotes SRC-1 coactivator recruitment by human PPARgamma; P37231; PPARgamma-SRC-1 coactivator recruitment biochemical assay; activation, % at 8 µM; 200,000 compounds, 0.41% hits; AID 631; in the data active = activation above about 19%;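 also: 0% = DMSO and 100% = reference agonist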
# PPARg SRC-2 ag: PPARgamma-driven SRC-2 recruitment agonism; activation, % at 8 µM; PPARgamma LBD-SRC-2 recruitment, biochemical; P37231; 200,000 compounds, 0.34% hits;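 also: 0% = vehicle and 100% = reference agonist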
# SRC2 TRFRET art: flags TR-FRET format artefacts in PPARgamma SRC-2 recruitment agonist screen; TR-FRET artefact counter-screen; stronger effect = higher value; TR-FRET ratio at 8 µM; 200,000 compounds, 0.4% hits; AID 1049; in the data active = TR-FRET ratio above about 2000
# SRC1 TRFRET art: counter-screen for PPARgamma SRC-1 recruitment agonists: TR-FRET artefact; TR-FRET detection artefact counter-screen, emission ratio; stronger effect = higher value; TR-FRET ratio at 8 µM; 99,000 compounds, 0.34% hits; AID 1051; in the data active = TR-FRET ratio above about 2300
# PPARg SRC2 ag: confirmation of agonists of SRC-2 recruitment by human PPARgamma; shares compounds with PPARg SRC3 recr; biochemical SRC-2 recruitment by PPARgamma; activation, % at 8 µM; 790 compounds, 52% hits; AID 1297;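 also: 0% = vehicle alone and 100% = reference agonist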
# PPARg SRC1 ag: confirmation of agonists of SRC-1 recruitment by human PPARgamma | shares compounds with PPARg SRC3 recr | PPARgamma–SRC-1 coactivator recruitment biochemical assay | activation, % at 8 µM | 790 compounds, 43% hits | AID 1300; in the data active = activation above about 20%;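 also: 0% = vehicle wells and 100% = reference agonist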
# PPARg SRC3 ag: confirmation of agonists of SRC-3 recruitment by human PPARgamma; shares compounds with PPARg SRC3 recr; biochemical PPARgamma-SRC-3 coactivator recruitment, agonist mode; activation, % at 8 µM; 790 compounds, 29% hits; AID 1301; in the data active = activation above about 24%;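 also: 0% = vehicle wells and 100% = reference agonist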
# An asterisk follows results filed as active; x = not tested or not shown. Rule as the data show it, unless noted: active = activation above about 22%; inactive = the rest.
SMILES,SRC3 TRFRET art,PPARg SRC3 recr,PPARg SRC1 recr,PPARg SRC-2 ag,SRC2 TRFRET art,SRC1 TRFRET art,PPARg SRC2 ag,PPARg SRC1 ag,PPARg SRC3 ag
O=C(NCCC1=CCCCC1)Nc1ccc2nsnc2c1,1916,11.9,27.6*,26.7*,1887,2164,15.7,13.4,10.4
CCOc1ccc(N/C=C/C(=O)c2ccc(C)cc2)c([N+](=O)[O-])c1,x,18.5,24.3*,13.2,1659,x,2.7,2.1,-3.9
COc1ccccc1Nc1nc(N)nc(CSC(=S)N2CC(C)CC(C)C2)n1 (configuration not stated),1571,-0.8,0.3,-5.1,1471,1801,x,x,x
COC(=O)C[N+](C)(C)CC#Cc1ccccc1,1668,1.1,1.8,-3.6,1481,1640,x,x,x
COc1ccc(C2C(C(=O)c3ccco3)=C(O)C(=O)N2c2nnc(C)s2)cc1 (configuration not stated),2261*,20.8,25.4*,17.6,2089*,2503*,30.9*,25.0*,16.7
Cc1ccc2[nH]c(C)cc(=S)c2c1,2534*,22.2,25.9*,38.1*,2363*,2798*,3.9,6.8,5.0
CCOc1ccc(NC(=O)CSc2nnc(Cn3cnc4ccccc43)n2C)cc1,x,1.1,0.7,7.4,1674,x,x,x,x
O=C(C1=C(O)C(=O)N(CCCN2CCOCC2)C1c1ccccn1)c1cc2ccccc2o1 (configuration not stated),x,35.4*,20.9*,25.2*,1804,x,16.6,12.2,9.0
O=C(c1ccccc1)c1sc(N2CCCCCC2)nc1-c1ccccc1,x,23.4,19.2*,7.0,1948,x,15.6,13.3,8.0
COc1ccc(OC)c2c1C(=O)c1ccccc1C2=O,x,-1.5,5.1,6.8,1531,x,x,x,x
CCO[C@H]1OC(C(=O)N2CCCCCCC2)=C[C@@H](C)[C@@H]1CCCO,1422,-1.9,-10.1,-4.5,1306,1516,x,x,x
Cn1c(-c2sc3cc(C(F)(F)F)cnc3c2-c2cccs2)n[nH]c1=S,2332*,22.4,17.3,29.9*,2200*,2475*,46.1*,41.5*,29.4*
Cc1ccc(CN2CCN(/N=C/C=C/c3ccccc3[N+](=O)[O-])CC2)cc1,1572,-2.1,-1.0,-1.2,1450,1885,x,x,x
CCCCc1nc2sc3c(SCC(=O)NCc4ccco4)ncnc3c2c2c1CCC2,x,10.5,22.0*,7.3,1710,x,37.5*,26.2*,25.8*
O=C1CN(C(=O)CSc2nnc(C3CC3)n2-c2ccccc2)c2ccccc2N1,x,-9.7,-8.5,-2.1,1472,x,x,x,x
O=C(Nc1cnn(Cc2ccc(Cl)c(Cl)c2)c1)C12CC3CC(CC(C3)C1)C2,x,-4.3,-5.5,-3.4,1590,x,x,x,x
CS(=O)(=O)c1ccc(C(=O)Nc2ccc(N3CCCCC3)cc2)c(Cl)c1,1280,1.5,11.8,0.2,1563,1810,x,x,x
COc1ccc(Cl)cc1NC(=O)CCNC(=O)OCc1ccccc1,1540,0.3,-10.2,-2.6,1438,1482,x,x,x
COc1ccccc1NC(=O)c1ccc(-n2cncn2)nc1,1488,-4.5,-5.4,0.2,1534,1830,x,x,x
COc1cccc(CNC(=O)C2CCCN(S(C)(=O)=O)C2)c1 (configuration not stated),1705,2.5,2.0,0.9,1608,1815,x,x,x
C#CCSc1ncc(-c2ccccc2)cn1,1553,6.5,21.1*,9.6,1733,2074,4.8,3.9,5.0
Nc1cc(=O)[nH]c(SCC(=O)Nc2cc(S(=O)(=O)N3CCOCC3)ccc2Cl)n1,1565,-1.7,3.4,-0.1,1697,1910,x,x,x
S=c1nc(-c2cc(Cl)ccc2Cl)[nH][nH]1,2092*,14.9,20.4,27.1*,2272*,2654*,24.5*,18.6,17.5
